Assay results reported in PubChem BioAssay (NCATS).
Results filed as inconclusive are left out. Entries that show only a call come without a potency. Unmarked numbers belong to inactive results. Active and inactive are the calls of the source. Calls come from the whole dose curve; as a rule, active = well fitted inhibition curve with a large enough effect; inconclusive = small, poorly fitted or top-dose-only effect; inactive = no such curve, though single readings can be large or run the other way. Where a SMILES comes first, the peptide text is derived from it. [ ]: non-standard residue; d: D form. ξ: configuration not given here. ξPhe(βξ-Me) = CC(c1ccccc1)C(N)C(=O)O; GABA = NCCCC(=O)O

Legend:
[1] = system: Zika virus NS2B-NS3 protease (unlinked complex); assay: Primary screen GU Rhodamine qHTS for Zika virus inhibitors: Unlinked NS2B-NS3 protease assay (AID 1347159); conditions: Recombinant ZIKV NS2B-NS3 protease, Rhodamine110 substrate fluorescence; series mostly up to 107 µM; note: nearly all actives have a fitted effect of over 60% in size
Method in brief: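 Percent inhibition derives from the 15-min fluorescence change (ex 480, em 540 nm), normalized to no-enzyme and no-inhibitor wells. Reactions contained 25 nM NS2B-NS3 complex and 1.5 microM substrate in 10 mM Tris-HCl pH 8.0.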

[2] = system: Zika virus NS2B-NS3 protease (linked construct); assay: Primary screen NINDS Rhodamine qHTS for Zika virus inhibitors (AID 1347160); conditions: purified NS2B-NS3 protease, Rhodamine110 substrate fluorescence; series mostly up to 57.1 µM; note: nearly all actives have a fitted effect of over 55% in size
Method in brief: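 In 10 mM Tris-HCl pH 8.0 containing 0.01% Tween 20, linked NS2B-NS3 protease (25 nM final) is exposed to test compounds for 15 min. Cleavage of 1.5 microM Rhodamine110 substrate is tracked by fluorescence over 15 min.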
Potency is the fitted concentration of half-maximal effect.

| SMILES | Potency [1] | Potency [2] | activity change, negative = inhibition [1] | activity change, negative = inhibition [2] |
| --- | --- | --- | --- | --- |
| OC[C@@]1(O)CO[C@@H](OC[C@H]2O[C@@H](Oc3c[nH]c4ccccc34)[C@H](O)[C@@H](O)[C@@H]2O)[C@@H]1O | inactive | inactive |  |  |
| COc1cc(N2CCOCC2)ccc1Nc1ncc(Cl)c(Nc2ccccc2NS(C)(=O)=O)n1 | inactive | inactive |  |  |
| O=c1[nH]ccc2cc(OC3CCNCC3)ccc12 | inactive | inactive |  |  |
| CCCC(=O)O[C@@H]1[C@@H]2[C@@H](OC(C)=O)[C@]3(C)C(=O)[C@H]4[C@@H](OC(C)=O)C(C)(C)C[C@H]4[C@]3(C)C(=O)[C@@]2(OC(C)=O)C[C@@H]1C | inactive | inactive |  |  |
| CC(C)c1cc(CNc2nc(Nc3cc(C4CC4)[nH]n3)cc(N3CCN(C)CC3)n2)on1 | inactive | inactive |  |  |
| C=C[C@H]1CN2CC[C@H]1C[C@@H]2C(O)c1ccnc2ccc(OC)cc12 (stereo partly specified) | inactive | inactive |  |  |
| Cc1cc(C)nc(NS(=O)(=O)c2ccc(NC(=S)NC(=O)COc3ccc(Br)cc3Cl)cc2)n1 | 7.08 µM (active) | 15.8 µM (active) |  |  |
| CC(CCC1(O)OC2CC3C4CCC5CC(O[C@@H]6O[C@H](CO)[C@@H](O)[C@H](O)[C@H]6O[C@@H]6O[C@@H](C)[C@H](O)[C@@H](O)[C@H]6O)C(O)CC5(C)C4CCC3(C)C2C1C)CO[C@@H]1O[C@H](CO)[C@@H](O)[C@H](O)[C@H]1O (stereo partly specified) | inactive | inactive |  |  |
| C=CC(C)(C)C12C=C(OC)C(=O)N3C(C(C)C)C(=O)NC31N(OC)c1ccccc12 (stereo unspecified) | inactive | inactive |  |  |
| CC(C)=CC/C=C(\C)[C@H]1CC[C@]2(C)[C@@H]1[C@H](O)C[C@@H]1[C@@]3(C)CC[C@H](O)C(C)(C)[C@@H]3[C@@H](O[C@@H]3O[C@H](CO)[C@@H](O)[C@H](O)[C@H]3O)C[C@]12C | inactive | inactive |  |  |
| C/C=C/C=C/C(=O)N1CC[C@]23c4ccccc4N[C@H]4N(C)c5cccc6c5[C@@]42CCN([C@H]6C2OC2(C)C)[C@H]13 (stereo partly specified) | inactive | inactive |  |  |
| CNC(=O)c1cc(Oc2ccc3nc(N[C@@H]4CCCC[C@H]4O)sc3c2)ccn1 | inactive | inactive |  |  |
| c1cc(OCCCN2CCCCC2)ccc1CN1CCCCC1 | inactive | inactive |  |  |
| NC(=O)c1csc(C2OC(CO)C(O)C2O)n1 (stereo unspecified) | inactive | inactive |  |  |
| C=C1CN(Cc2ccc(C(=O)Nc3ccccc3N)cc2)C(=O)c2ccccc21 | inactive | inactive |  |  |
| Cn1ncnc1COc1nn2c(-c3cc(F)ccc3F)nnc2cc1C(C)(C)C | inactive | inactive |  |  |
| NC(=O)c1cnc(NCCc2ccc(O)c(Cl)c2)nc1NCc1ccccc1 | inactive | inactive |  |  |
| COc1ncc2cc(C(=O)Nc3cc(C(=O)NCc4cccc(Cl)c4)ccc3Cl)c(=O)[nH]c2n1 | inactive | inactive |  |  |
| COC(=O)C1=COC(O[C@@H]2O[C@H](CO)[C@@H](O)[C@H](O)[C@H]2O)[C@H]2[C@@H]1[C@H](OC(=O)CCc1ccc(O)cc1)C[C@]2(C)O (stereo partly specified) | inactive | inactive |  |  |
| COc1ccc(CC2C(=O)NC(C)C(=O)N(C)C3Cc4ccc(cc4)Oc4cc(ccc4OC4OC(CO)C(O)C(O)C4O)CC(C(=O)NC(C)C(=O)NC(C)C(=O)N2C)N(C)C3=O)cc1 (stereo unspecified) | inactive | inactive |  |  |
| CC(C)/C=C1\NC(=O)C(C(C)C)n2c1nc1c(c2=O)C=CC=CO1 (stereo unspecified) | inactive | inactive |  |  |
| CN[C@@H]1[C@H](O[C@H]2[C@H](O[C@@H]3[C@@H](O)[C@H](O)[C@@H](N=C(N)N)[C@H](O)[C@H]3N=C(N)N)O[C@@H](C)[C@]2(O)C=O)O[C@@H](CO)[C@H](O)[C@H]1O | inactive | inactive |  |  |
| C[C@H](N)C(=O)N[C@@H](Cc1ccc(O)cc1)C(=O)N1CCC[C@H]1C(=O)NCC(=O)N[C@@H](CCCCN)C(=O)N[C@@H](Cc1ccccc1)C(N)=O |  |  | 124% [at 19.1 µM] | 9.61% [at 10.7 µM] |
| COc1ccc(C(O)C(C)OC2OC(CO)C(O)C(O)C2O)cc1 (stereo unspecified) | inactive | inactive |  |  |
| COc1ccc(CCO[C@@H]2O[C@H](CO[C@@H]3OC[C@H](O)[C@H](O)[C@H]3O)[C@@H](O)[C@H](O)[C@H]2O)cc1 | inactive | inactive |  |  |
| Cc1c(F)cc(C(=O)NC2CC2)cc1-c1c(F)cn2c(C(C)(C)C)nnc2c1F | inactive | inactive |  |  |
| CCC(C)C(=O)OC1CC(C)C=C2C=CC(C)C(CCC(O)CC(O)CC(=O)O)C21 (stereo unspecified) | inactive | inactive |  |  |

| SMILES | Potency [1] | Potency [2] | activity change, negative = inhibition [1] | activity change, negative = inhibition [2] |
| --- | --- | --- | --- | --- |
| O=C(Cc1ccc(-c2ccccc2)cc1)NC1CCC1 | inactive | inactive |  |  |
| COc1cc(C(=O)O)ccc1OC1OC(CO)C(O)C(O)C1O (stereo unspecified) | inactive | inactive |  |  |
| CC1CCC2(OC1)OC1CC3C4CC=C5CC(O)CC(O[C@@H]6OC[C@@H](O)[C@H](O)[C@H]6O)C5(C)C4CCC3(C)C1(O)C2C (stereo partly specified) | inactive | inactive |  |  |
| Cc1cc(OCc2nnc(SC3CCCC3)n2-c2cccnc2)ccc1-c1ccc(S(C)(=O)=O)cc1 | inactive | inactive |  |  |
| CNC(=S)NS(=O)(=O)c1cc(CCNC(=O)c2cc(Cl)ccc2OC)ccc1OC | inactive | inactive |  |  |
| C=CC(C)(O)C(O)CC1C(C)(O)C(O)C(O)C2C(C)(C)CCCC21C (stereo unspecified) | inactive | inactive |  |  |
| Cn1cc(S(=O)(=O)c2ccc(Cl)cc2)c2cccc(N3CCNCC3)c21 | inactive | inactive |  |  |
| C[C@]1(CO)CCC[C@]2(C)C3=C(CCC12)COC3 (stereo partly specified) | inactive | inactive |  |  |
| CCOC(=O)c1sc(NC(=O)[C@H](C(C)C)n2c(=O)[nH]c3ccccc3c2=O)nc1C | inactive | inactive |  |  |
| O=C(c1cccc(Cl)c1F)N1CCN(Cc2cccc(Nc3nccs3)n2)CC1 | inactive | inactive |  |  |
| CCCOc1ccc(-c2nc(OC)c3ccccc3n2)cc1 | inactive | inactive |  |  |
| CC1(C)CC[C@]2(C(=O)O[C@@H]3O[C@H](CO)[C@@H](O)[C@H](O)[C@H]3O)CC[C@]3(C)C(=CCC4[C@@]5(C)CC[C@H](O[C@@H]6O[C@H](C(=O)O)[C@@H](O)[C@H](O)[C@H]6O)[C@@](C)(CO)C5CC[C@]43C)C2C1 (stereo partly specified) | inactive | inactive |  |  |
| CCOc1cc(N2CCC(O)CC2)ccc1Nc1ncc2c(n1)N(C1CCCC1)CCC(=O)N2C | inactive | inactive |  |  |
| COC(=O)CC1CC(c2ccc(O)cc2)=NO1 (stereo unspecified) | inactive | inactive |  |  |
| Cn1nc(C(C)(C)C)cc1C(=O)NC(Cc1cccc(Cl)c1)C(=O)NCC#N (stereo unspecified) | inactive | inactive |  |  |
| Cn1cc(-c2ccc3nnc(Sc4ccc5nn(C)cc5c4)n3n2)cn1 | inactive | inactive |  |  |
| O=C1CCC(=O)N(O)CCCCCNC(=O)CCC(=O)N(O)CCOCCNC(=O)CCC(=O)N(O)CCCCCN1 | inactive | inactive |  |  |
| CC1(C)CC[C@]2(C(=O)O[C@@H]3O[C@H](CO[C@@H]4O[C@H](CO)[C@@H](O)[C@H](O)[C@H]4O[C@@H]4O[C@H](CO)[C@H](O)[C@H](O)[C@H]4O)[C@@H](O)[C@H](O[C@@H]4O[C@H](CO)[C@@H](O)[C@H](O)[C@H]4O)[C@H]3O)CC[C@]3(C)C(=CCC4[C@@]5(C)CC[C@H](O[C@@H]6OC[C@@H](O)[C@H](O)[C@H]6O)[C@@](C)(C(=O)O)C5CC[C@]43C)[C@@H]2C1 (stereo partly specified) |  |  | 20.2% [at 19.1 µM] | -4.93% [at 10.7 µM] |
| CC1(C(=O)O)CCCC2(C)C3CCC4CC3(CCC12)CC4=O (stereo unspecified) | inactive | inactive |  |  |
| C[C@@H]1O[C@@H](O[C@H]2[C@H](O)[C@@H](O)[C@H](OC3CCC4(C)C5CCC(C)(C(CO)OC6OC(CO)C(O)C(O)C6O)CC5=CCC4C3(C)C)O[C@@H]2CO)[C@H](O)[C@H](O)[C@H]1O (stereo partly specified) | inactive | inactive |  |  |
| CC1NC(=O)CCCNC(=O)C(Cc2c[nH]c3ccccc23)NC(=O)C(C)NC(=O)C(C(C)C)NC(=O)C(C(C)c2ccccc2)NC(=O)C(C(C)C)NC1=O (stereo not drawn) (cyclo([GABA]AV[ξPhe(βξ-Me)]VAW); configuration not given here) | inactive | inactive |  |  |
| O=C(COc1cccc2c(=O)[nH]ccc12)c1ccccc1 | inactive | inactive |  |  |
| C/C=C(\C)C(=O)O[C@H]1[C@@H](O[C@]2(COC(=O)CC(C)C)O[C@H](COC(=O)C(C)CC)[C@@H](OC(C)=O)[C@@H]2O)O[C@H](COC(C)=O)[C@@H](O)[C@@H]1O (stereo partly specified) | inactive | inactive |  |  |
| CCN(CC)Cc1ccc(C(=O)N(CCc2ccccc2OC)[C@@H]2CCNC2)cc1 | inactive | inactive |  |  |
| CC1(C)CC[C@]2(C(=O)O[C@@H]3O[C@H](CO)[C@@H](O)[C@H](O)[C@H]3O)CC[C@]3(C)C(=CCC4[C@@]5(C)C[C@@H](O)[C@H](O)[C@](C)(C(=O)O)C5CC[C@]43C)C2C1O (stereo partly specified) | inactive | inactive |  |  |
| CCO[C@@H]1OC(=O)C[C@@H]1NC(=O)[C@@H]1CCCN1C(=O)[C@@H](NC(=O)c1ccc(N)c(Cl)c1)C(C)(C)C | inactive | inactive |  |  |
